tim23-1 inh: tim23-1 yeast growth inhibition | S. cerevisiae tim23-1 growth, BacTiter-Glo luminescence, 24 h | inhibition, % at 20 µM | hit rate 1.3% among 330,000;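 active = growth inhibition of the mutant yeast at or above 50%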;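 note: temperature-sensitive mutant grown at 25 °C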
MPTP inh: blocks calcium-induced mitochondrial swelling; isolated mouse mitochondria, Ca2+ swelling absorbance, 30 min; inhibition, % at 10 µM; hit rate 1.4% among 360,000; AID 602449;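 active = inhibition of 50% or more, scaled per plate between neutral and stimulator controls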
Mdm2-MdmX inh: inhibitors of human Mdm2/MdmX interaction. inhibition, % at 8 µM. O15151+Q00987. SaOS-2 split-luciferase Mdm2/MdmX complementation, luminescence. hit rate 3% among 330,000;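 active = inhibition of at least 50% at 8 µM in the primary screen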
Target sequence (O15151 whole entry, looked up): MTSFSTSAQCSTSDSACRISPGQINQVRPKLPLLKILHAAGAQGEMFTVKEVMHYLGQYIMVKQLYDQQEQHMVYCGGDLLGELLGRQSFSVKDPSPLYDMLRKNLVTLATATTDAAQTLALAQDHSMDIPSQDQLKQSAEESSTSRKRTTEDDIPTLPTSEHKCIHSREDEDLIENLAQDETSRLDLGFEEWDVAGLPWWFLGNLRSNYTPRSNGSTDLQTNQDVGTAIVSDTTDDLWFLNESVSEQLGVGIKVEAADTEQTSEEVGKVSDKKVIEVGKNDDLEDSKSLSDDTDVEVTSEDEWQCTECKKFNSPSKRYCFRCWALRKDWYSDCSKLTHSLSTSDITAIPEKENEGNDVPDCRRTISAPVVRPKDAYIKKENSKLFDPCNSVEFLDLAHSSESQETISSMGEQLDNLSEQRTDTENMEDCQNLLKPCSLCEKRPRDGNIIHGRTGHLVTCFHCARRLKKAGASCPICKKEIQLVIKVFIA
Target sequence (Q00987 whole entry, looked up): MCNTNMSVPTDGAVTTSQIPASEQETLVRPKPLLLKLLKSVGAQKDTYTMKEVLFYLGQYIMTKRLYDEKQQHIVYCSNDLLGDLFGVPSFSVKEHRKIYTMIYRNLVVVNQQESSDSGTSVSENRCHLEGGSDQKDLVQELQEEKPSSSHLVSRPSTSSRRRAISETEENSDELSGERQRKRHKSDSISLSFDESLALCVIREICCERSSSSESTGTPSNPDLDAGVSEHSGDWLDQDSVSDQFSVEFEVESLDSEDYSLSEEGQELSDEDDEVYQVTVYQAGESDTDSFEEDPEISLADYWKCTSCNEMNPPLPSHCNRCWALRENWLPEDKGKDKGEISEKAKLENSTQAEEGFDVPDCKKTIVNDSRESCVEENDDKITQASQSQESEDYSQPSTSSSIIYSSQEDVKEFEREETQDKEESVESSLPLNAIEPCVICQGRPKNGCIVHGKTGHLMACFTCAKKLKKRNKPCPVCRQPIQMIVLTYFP
TIM10 inh: inhibits growth of TIM10 yeast strain; S. cerevisiae TIM10 strain growth, BacTiter-Glo luminescence, 24 h; inhibition, % at 10 µM; hit rate 1.4% among 330,000; AID 463195;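 active = inhibition of 40% or more at the single tested concentration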;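 note: wild-type TIM10 isogenic control strain grown at permissive 25 °C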
tim10-1 inh: tim10-1 yeast growth inhibition; inhibition, % at 20 µM; hit rate 2.2% among 330,000; S. cerevisiae tim10-1 ts strain growth, BacTiter-Glo, 24 h;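 active = inhibition of at least 40%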;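 note: mutant grown at 25 °C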
Mdm2 MdmX conf: confirmation of human Mdm2/MdmX interaction inhibitors. shares compounds with Mdm2-MdmX inh. Mdm2-MdmX binding, luminescent assay. inhibition, % at 8 µM. hit rate 55% among 10,000; in the data active = inhibition above about 40%
FLuc counter: inhibits full-length luciferase, flagging false Mdm2/MdmX hits. shares compounds with Mdm2-MdmX inh. hit rate 77% among 6,200. SaOS-2 full-length luciferase counterscreen, luminescence. inhibition, % at 8 µM;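 active = mean inhibition at 8 µM reaching about 37%, which flags the compound as non-specific, limit read from the data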;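 note: p53-null SaOS-2 cells with luciferase driven by a doxycycline-inducible promoter; compound on cells about two nights before reading with doxycycline added after day one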
Numbers stand for hits; i = inactive; nt = no result shown. Sampled rows, rich in hits. Any-hit rate of the full collection: about 6.3%.

SMILES | tim23-1 inh | MPTP inh | Mdm2-MdmX inh | TIM10 inh | tim10-1 inh | Mdm2 MdmX conf | FLuc counter
COc1ccc(-c2oc3c(c2C#CC(C)(C)O)C(OC)CCC3)cc1 (centres undefined) | nt | i | nt | nt | nt | nt | nt
CCn1ccc(C(=O)Nc2cccc(Cl)c2)n1 | i | i | i | i | i | nt | nt
CCOc1ccc(C)cc1S(=O)(=O)N1CCCCC1 | i | i | i | i | i | nt | nt
Cc1cc(NCc2ccccn2)n2nc(C)c(-c3ccc(Cl)cc3)c2n1 | i | i | 61 | i | i | i | nt
CC1CCC(C(C)C)C(OC(=O)C[n+]2cc(-c3ccc(Cl)cc3)n3c2CCCCC3)C1 (centres undefined) | i | i | 85 | i | i | 74 | 36
Cc1sc2ncnc(N3CCC(C(=O)Nc4sc5c(c4C(N)=O)CCC(C)C5)CC3)c2c1C (centres undefined) | i | i | 62 | i | i | 70 | 42
N#CC(C#N)=C1C=CC=CN1/C(=C\c1ccccc1Cl)C(=O)c1ccccc1 | nt | i | nt | nt | nt | nt | nt
CCOC(=O)c1c(NC(=O)COc2ccccc2C#N)sc2c1CC(C)(C)NC2(C)C | i | i | 51 | i | i | i | nt
COc1cc(CNC(C)c2ccccc2)cc(Br)c1OCc1ccc(F)cc1 (centres undefined) | i | i | 60 | i | i | 63 | 75
COc1cc([N+](=O)[O-])cc(/C=N/NC(=O)Cn2nc(C)cc2C)c1O | i | i | 57 | i | i | 65 | 50
COC(=O)c1c(-c2ccsc2)sc2ccc(-c3cc(OC)c(OC)c(OC)c3)cc12 | i | i | 64 | i | i | i | nt
COc1ccc(C(=O)Nc2ccccc2C(N)=O)cc1 | i | i | i | i | i | nt | nt
COc1ccc(/C=C2\CN(Cc3ccccc3)C/C(=C\c3ccc(OC)cc3OC)C2=O)c(OC)c1 | i | i | 67 | i | i | 60 | 63
COc1ccc(C(C(=O)NC(C)(C)C)n2c(=O)c(-c3cc4ccccc4[nH]3)nc3ccccc32)cc1 (centres undefined) | nt | i | nt | nt | nt | nt | nt
CCOc1ccccc1C(=O)NC(C(=O)OCn1nnc2ccccc2c1=O)C(C)C (centres undefined) | nt | i | nt | nt | nt | nt | nt
C=C(C)CN1CCN(c2c(CCC#N)c(C)c(C#N)c3nc4ccccc4n23)CC1 | i | i | 74 | i | i | i | nt
Cc1cc(C)c2ccc(N)nc2c1O | i | i | 83 | i | i | 75 | 41
c1ccc(-c2nc(-c3cccnc3)n[nH]2)cc1 | i | nt | i | i | i | nt | nt
CC[C@H](C)[C@@H](NC(=O)O[C@@H]1C(=O)c2cc(OC)ccc2O[C@H]1c1ccc(OC)c(Br)c1)C(=O)OC | i | i | i | i | i | nt | nt
Cc1cc(C)cc(CC(=O)N2CCC2(C)C(=O)NS(=O)(=O)c2ccc(C(C)(C)C)cc2)c1 (centres undefined) | nt | i | nt | nt | nt | nt | nt
O=C(Nc1cccc(-c2nc3ccccc3[nH]2)c1)c1cccc(NC(=O)c2ccco2)c1 | i | i | 100 | i | i | i | 56
Cc1ccc(OCc2n[nH]c(=S)n2C2CCCCC2)cc1 | i | i | i | i | i | nt | nt
O=C(Nc1cnn(Cc2ccc(Cl)cc2)c1)c1cccs1 | i | i | i | i | i | nt | nt
COCC(=O)N[C@H]1CC[C@@H](CC(=O)OC)O[C@@H]1CO | nt | i | nt | nt | nt | nt | nt
CCOC(=O)C1=C(COC(=O)/C=C/c2ccc(OCC)c(OC)c2)NC(=O)NC1C (centres undefined) | i | i | i | i | i | nt | nt
SMILES | tim23-1 inh | MPTP inh | Mdm2-MdmX inh | TIM10 inh | tim10-1 inh | Mdm2 MdmX conf | FLuc counter
Cc1cccc(Cc2cccc(C)c2O)c1O | nt | i | nt | nt | nt | nt | nt
Cc1ccc(S(=O)(=O)n2cc(-c3ccccc3)c3ccccc32)cc1 | i | i | 62.9 | i | i | 56.5 | 82.1
O=C(Cc1ccc2c(c1)OCCO2)Nc1cc(Cl)ccc1N1CCOCC1 | i | i | i | i | i | nt | nt
C[C@@H]1CN([C@@H](C)CO)S(=O)(=O)c2ccc(-c3ccccc3)cc2O[C@@H]1CN(C)Cc1ccccc1C(=O)O | nt | i | nt | nt | nt | nt | nt
COC(=O)c1cc2sccc2n1CC(=O)N1CCCc2ccccc21 | i | i | 52 | i | i | 41 | 51
COc1ccc(NC(=O)c2cc(=O)c3ccccc3o2)cc1Cl | i | i | 52.0 | i | i | 46.6 | 94.8
CCOC(=O)c1c(NC(=O)c2ccc(C)cc2)sc2c1CC(C)(C)NC2(C)C | i | nt | 93 | i | i | 47 | 96
CC(C)C[C@H]1CNC(=O)C(=O)N1CC1CCN(CCc2ccccc2)CC1 | nt | i | nt | nt | nt | nt | nt
Cc1ccc([N+](=O)[O-])cc1N(CC(=O)Nc1ccc(S(=O)(=O)Nc2cccc(C(F)(F)F)c2)cc1)S(C)(=O)=O | i | i | 55 | i | i | 45 | 39
COc1ccccc1C#CC1=CC(=O)CC(C)(C)C1 | nt | i | nt | nt | nt | nt | nt
CCN(CC)CCCNC(=O)c1cc(-c2ccccc2)c(N2CCCCC2)s1 | i | i | 75.5 | i | i | 54.5 | 66.1
Cc1cc(C(=O)Nc2nc(-c3ccccn3)cs2)ccc1[N+](=O)[O-] | i | i | 63 | i | i | 64 | 40
CCOc1cc(N2CCOCC2)c(OCC)cc1NC(=O)c1ccccc1N1CCCC1=O | nt | i | nt | nt | nt | nt | nt
O=C1NC[C@@H](CCCCN2CCN(CC3CCCCC3)C(=O)C2=O)N(CCC2CCCCC2)C1=O | nt | i | nt | nt | nt | nt | nt
CC(C)N1CCC1(C)C(=O)Nc1ccc2cn[nH]c2c1 (centres undefined) | nt | i | nt | nt | nt | nt | nt
COC(=O)CSc1nc2cc(C)ccc2cc1C#N | i | i | i | i | i | nt | nt
CC(=O)Nc1ccc(Nc2cc(C)nc3c(-c4ccccc4)c(C)nn23)cc1 | i | i | i | i | i | nt | nt
Cc1cc(/C=N/NC(=O)c2cccc([N+](=O)[O-])c2)c(C)n1-c1ccc(Cl)cc1Cl | i | i | 50 | i | i | i | nt
COc1ccccc1N1CCN(C(=O)NCc2ccc(Cl)cc2)CC1 | i | i | i | i | i | nt | nt
NS(=O)(=O)c1ccc(CNC(=O)c2cc(-c3ccccn3)nc3ccc(Cl)cc23)cc1 | i | i | 51 | i | i | i | nt
COc1cccc(/C=C2\SC(=S)N(CCC(=O)NCCc3ccc(O)cc3)C2=O)c1 | i | i | 99 | i | i | 84 | i
O=C1C=C(c2ccccc2)C[C@H](c2cccs2)[C@H]1n1nnc([N+](=O)[O-])n1 | i | i | 71 | i | i | 57 | 60
COc1ccc(-n2cc(-c3ccccc3)c3c(N4CCN(CCO)CC4)ncnc32)cc1 | i | i | 51 | i | i | i | nt
Cc1ccc(NC(=O)CNC(=O)c2cccc(C)c2)nc1 | i | i | 76 | i | i | 48 | 62
CN(C)Cc1ccccc1Sc1ccccc1Br | i | i | i | i | i | nt | nt

Bioassay records from PubChem BioAssay.
